Results published in PubChem BioAssay AID2417 (National Center for Advancing Translational Sciences (NCATS), 2010).
The whole screen tested about 140,000 compounds, of which about 4,300 (3.1%) were called active. Roughly 21% stayed inconclusive and do not appear here.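 How the source made its calls: active means readout at or below -70, meaning at least 70% loss of cells showing the perinucleolar compartment, a nuclear body marking cancer cells; inconclusive means readout between -30 and a set limit; inactive means the rest.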 The sample as a whole holds a higher share of actives than the screen did.

assay: High Content Assay for Compounds that inhibit the Assembly of the Perinucleolar Compartment; settings: PC3M PTB-GFP, PNC prevalence imaging, 16 h; at 10 µM; active compounds read low;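 further: plate controls were DMSO wells for no effect and camptothecin positive control wells for full effect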
Summary of the method: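 Read-out is percentage of cells bearing a perinucleolar compartment, from automated 20x imaging of fixed, Hoechst-stained PC3M PTB-GFP cells. Cells were seeded 4 h, then exposed 16 h to compound (23 nl of library stock) in duplicate plates.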

Row | Compound | activity change (PNC), negative = inhibition
1 | COC(=O)c1sccc1NC(=O)COc1ccc(Cl)cc1 | -3.53% (inactive)
2 | COc1cc2c(cc1NC(=O)CN1CCN(S(=O)(=O)c3ccc(F)cc3)CC1)oc1ccccc12 | -22.6% (inactive)
3 | COc1ccc(/C=C(\C#N)C(=O)NCCCn2ccnc2)cc1 | 60.5% (inactive)
4 | O=C(Cc1ccccc1)NNC1CC(=O)N(c2ccc(Br)cc2)C1=O (configuration not stated) | 6.12% (inactive)
5 | CCCc1cc(=O)[nH]c(SCC(=O)N2CCN(S(=O)(=O)c3ccc(C)cc3C)CC2)n1 | -20% (inactive)
6 | Cc1[nH]c2ccccc2c1C(=O)CSCC(=O)O | -15.7% (inactive)
7 | CN(c1ccc(C(=O)N2CCc3ccccc3C2)cc1)S(C)(=O)=O | -100% (active)
8 | CCc1cccc(CC)c1NC(=O)COc1ccccc1C(=O)c1cc(C#N)c(=O)n(C2CCCCC2)c1 | -12.2% (inactive)
9 | CCNS(=O)(=O)c1ccc(NC(=O)c2cncc(Br)c2)cc1 | 6.83% (inactive)
10 | O=C(Nc1ccccc1)c1ccc2c(c1)OCO2 | 16.1% (inactive)
11 | CSc1ccccc1NC(=O)Cc1ccc(Br)cc1 | 27% (inactive)
12 | COc1cccc(NC(=O)CN2CCN(c3nc(-c4cccc(OC)c4)cs3)CC2)c1 | 43% (inactive)
13 | CC(=O)Nc1ccc(N2CCOCC2)c(C(=O)Nc2cccc(C)c2)c1 | -7.92% (inactive)
14 | CCCCN1C(=O)CCC(C(=O)O)C1c1ccc(OC)cc1 (configuration not stated) | 36.8% (inactive)
15 | Cc1ccc(O)c(-c2cc(C(=O)NCc3ccccc3)[nH]n2)c1 | -13.6% (inactive)
16 | COc1ccc(/C(N)=N/OC(=O)Oc2ccccc2)cc1 | 13.5% (inactive)
17 | CCc1ccc(C(=O)OCC(=O)Nc2cccc(S(=O)(=O)NC3=NCCCCC3)c2)cc1 | 14.5% (inactive)
18 | CCN(CC(=O)NCCc1ccccc1)S(=O)(=O)c1ccc(C)cc1 | -0.956% (inactive)
19 | CC(Sc1nnc2c(n1)C1CCC2(C)C1(C)C)C(=O)Nc1ccccc1 (configuration not stated) | 11.5% (inactive)
20 | COc1ccccc1N1N=C(c2cccs2)CC1c1ccccc1 (configuration not stated) | -19.6% (inactive)
21 | O=C(Cn1cc(C(F)(F)F)ccc1=O)N/N=C/c1ccc(Cl)cc1Cl | 32% (inactive)
22 | CC(C)=C(NC(=O)c1ccccc1)C(=O)N/N=C(\C)c1ccccc1O | 6.63% (inactive)
23 | O=c1c2ccccc2c(-c2ccc(F)cc2)nn1-c1ccc(C(F)(F)F)cc1 | -1% (inactive)

Row | Compound | activity change (PNC), negative = inhibition
24 | Cc1nc(NCc2ccccc2)c(C(N)=O)c2c1COC(C)(C)C2 | -122% (active)
25 | Clc1ccc(CSc2nnc(/C=C/c3ccccc3)o2)c(Cl)c1 | -87.5% (active)
26 | CCOC(=O)NN1C(=O)c2ccccc2NC1c1ccccc1O (configuration not stated) | 19.7% (inactive)
27 | O=C(Oc1ccccc1C(=S)N1CCCCC1)c1cc([N+](=O)[O-])cc([N+](=O)[O-])c1 | -100% (active)
28 | COc1ccccc1C(=O)N1CC2(C)CC1CC(C)(C)C2 (configuration not stated) | -20.8% (inactive)
29 | CCC(=O)Nc1c(S(=O)(=O)c2ccccc2)c2nc3ccccc3nc2n1Cc1ccccc1 | 8.42% (inactive)
30 | O=C(Nc1ccc([N+](=O)[O-])cc1)C1(c2ccccc2)CCOCC1 | 5.8% (inactive)
31 | COc1ccc(OCCNS(=O)(=O)Cc2ccccc2)cc1 | 21.5% (inactive)
32 | COc1ccccc1N1CCN(C(=O)c2c(-c3c(Cl)cccc3Cl)noc2C)CC1 | -86.9% (active)
33 | Cc1nonc1NC(=O)c1ccccc1Br | -15.2% (inactive)
34 | COC(=O)Cc1ccc(N(Cc2ccccc2F)S(=O)(=O)c2ccc(Br)cc2)cc1 | -15.9% (inactive)
35 | CCn1c(/C=N/NC(=O)c2ccc(OC)cc2)nc2ccccc21 | 27.2% (inactive)
36 | N#C/C(=C/c1ccc(N2CCCCC2)o1)C(=O)NCCc1c[nH]c2ccccc12 | -86.8% (active)
37 | Cc1ccc(C)c(S(=O)(=O)n2cnc3ccccc32)c1 | -9% (inactive)
38 | Cc1ccc(NC(=O)c2cccs2)cc1S(=O)(=O)N(C)C | 22.8% (inactive)
39 | COCCNC(=O)C(c1ccc(C)o1)N(Cc1ccccc1)C(=O)Cn1nnc2ccccc21 (configuration not stated) | -83.4% (active)
40 | COc1ccc(-c2nc(-c3ccccc3)no2)c(OC)c1 | -102% (active)
41 | O=C(c1ccc(CSc2ccccc2)cc1)N1CCCCCC1 | -13.8% (inactive)
42 | O=C(CN1CCN(C2CCCCC2)CC1)Nc1ccccc1N1CCCCC1 | -8.13% (inactive)
43 | O=C(Cc1ccccc1)NC(=S)Nc1ccc(N2CCCCC2)cc1 | -26.1% (inactive)
44 | O=C(c1cccc(C(=O)N2CCc3ccccc32)n1)N1CCc2ccccc21 | 8.65% (inactive)
45 | Cc1cnc(NC(=O)CSc2c(Cl)cccc2Cl)s1 | 79.3% (inactive)
46 | COc1ccc(S(=O)(=O)NC(CC(=O)NCc2ccccc2OC)c2ccco2)cc1 (configuration not stated) | 32.4% (inactive)

Row | Compound | activity change (PNC), negative = inhibition
47 | Cc1[nH]c2ccccc2c1/C=N\NC(=O)Cn1nnc(-c2ccccc2)n1 | 40.3% (inactive)
48 | COCCn1c(C)cc(C(=O)CSc2ncnc3sc4c(c23)CCC4)c1C | -100% (active)
49 | COc1cc(C)nc(N2CCCC(C(=O)NCC(C)C)C2)n1 (configuration not stated) | -100% (active)
50 | N#C/C(=C\c1ccccc1C(F)(F)F)C(=O)Nc1ccccc1F | -16.5% (inactive)
51 | CCOC(=O)c1c(NC(=O)CCl)sc(C(=O)N(CC)CC)c1C | 4.89% (inactive)
52 | CNc1nc(Nc2ccc(C)c(Cl)c2)nc(N)c1[N+](=O)[O-] | -113% (active)
53 | CCOc1ccc2nc(C(=O)N3CCCC(C)C3)sc2c1 (configuration not stated) | 6.06% (inactive)
54 | O=C(O)c1ccc(/C=N/NC(=O)c2ccc(Br)cc2)cc1 | -18.4% (inactive)
55 | Cc1ccc(CN2CCN(/N=C/c3cccnc3)CC2)c(C)c1 | -5.48% (inactive)
56 | COc1ccc(COC(=O)N/N=C(\C)CC(=O)Nc2ccc(Cl)cc2)cc1 | 20.7% (inactive)
57 | CC(=O)N1c2ccccc2N(Cc2ccc([N+](=O)[O-])cc2)C(=O)C1(C)C | 13.5% (inactive)
58 | Cn1c2ccccc2c(=O)c2c(=O)n(Cc3ccco3)c(COc3ccccc3)nc21 | -87% (active)
59 | O=C(Nc1c2c(nc3ccccc13)CCCC2)c1ccccc1Br | -109% (active)
60 | CCOC(=O)CNC(=O)/C=C/c1c(Cl)cccc1Cl | -123% (active)
61 | O=C(NCCN1CCOCC1)[C@H](Cc1ccccc1)N1C(=O)c2ccccc2C1=O | -13.4% (inactive)
62 | N=c1c2c(-c3ccccc3)c(-c3ccccc3)n(Cc3ccccc3)c2ncn1CCCO | -90.2% (active)
63 | N/C(=N\OC(=O)CC1CCCCC1)c1ccccc1 | -25.3% (inactive)
64 | CC(=O)Nc1cccc(/C(C)=N/NC(=O)c2ccccc2Cl)c1 | 5.62% (inactive)
65 | CC(C)(C)NC(=O)Cn1nnc(-c2ccccc2Cl)n1 | 25.1% (inactive)
66 | Cc1cc(C)n(-c2cc(Oc3ccccc3)ncn2)n1 | 61.7% (inactive)
67 | CCOc1ccc(C(=O)NC2CCN(C(=O)Nc3ccccc3OC)CC2)cc1 | 37.5% (inactive)
68 | CC1CN(S(=O)(=O)c2ccccc2)C(C)CN1S(=O)(=O)c1ccccc1 (configuration not stated) | -100% (active)
69 | COc1cc(C(=S)N2CCOCC2)cc(OC)c1OC(=O)c1cc([N+](=O)[O-])cc([N+](=O)[O-])c1 | 19.6% (inactive)

Row | Compound | activity change (PNC), negative = inhibition
70 | COc1cc(/C=N/NC(=O)Nc2ccccc2)ccc1OCCOc1ccccc1C | -16.5% (inactive)
71 | Cc1cc(C)cc(OCC(=O)NNC(=O)CCN2C(=O)c3ccccc3C2=O)c1 | 31.4% (inactive)
72 | Cc1ccc(S(=O)(=O)N2CCC(C(=O)N[C@@H](C)C(=O)NCc3ccco3)CC2)cc1 | 61.1% (inactive)
73 | Cc1ccc(C(=O)c2c(NC(=O)c3ccccc3)sc(C)c2C)cc1 | 71.1% (inactive)
74 | O=[N+]([O-])c1ccc(N2CCNCC2)cc1NCc1cccnc1 | 59.2% (inactive)
75 | O=C(CSc1nnc(SCc2ccc(Cl)cc2)s1)N/N=C/c1ccccc1Cl | -24.9% (inactive)
76 | COC(=O)Cc1csc(/N=C/c2c(O)n(-c3cccc(C(F)(F)F)c3)c(=O)c3ccccc23)n1 | -11.4% (inactive)
77 | N#Cc1c(NC(=O)CCCN2C(=O)c3ccccc3C2=O)oc(-c2ccccc2)c1-c1ccccc1 | -11.2% (inactive)
78 | O=C(/C=C/c1ccccc1[N+](=O)[O-])NCC1CCCO1 (configuration not stated) | 58.9% (inactive)
79 | Cc1cccc2cc3c(N)c(C(=O)N4CCCc5ccccc54)sc3nc12 | -97.5% (active)
80 | Cc1cc(C(=O)Nc2c(C)nn(Cc3ccccc3)c2C)on1 | 36% (inactive)
81 | Cc1cccc(NC(=S)N(CCN(C)C)C(C)c2ccco2)c1 (configuration not stated) | 5.52% (inactive)
82 | COc1cccc2c(C)c(C(=O)O)[nH]c12 | -100% (active)
83 | C=CCNC(=O)/C(=C\c1cccc([N+](=O)[O-])c1)NC(=O)c1ccccc1 | 48.8% (inactive)
84 | COCc1cc(C)nc2sc3c(=O)n(-c4cccc5ccccc45)nnc3c12 | 0.942% (inactive)
85 | CCOC(=O)c1ccc(NC(=O)CSc2ncccn2)cc1 | -27.8% (inactive)
86 | CCOC(=O)Cc1csc(NC(=O)CSc2ccc(Br)cc2)n1 | 34.9% (inactive)
87 | O=C(Nc1ccccc1)N1CCN(Cc2ccccc2)CC1 | 47.3% (inactive)
88 | O=C(CCN1C(=O)c2ccccc2C1=O)NNC(=O)c1ccc(Cl)cc1Cl | 53% (inactive)
89 | CN(C)/N=C/c1cc(Cl)cc([N+](=O)[O-])c1O | 3.04% (inactive)
90 | C=CCN(c1ccc(C(=O)Nc2cc(C)cc(C)c2)cc1)S(C)(=O)=O | 0% (inactive)
91 | Cc1nc(NCCN)c(C#N)c2c1COC(C)(C)C2 | 32.5% (inactive)
92 | CCn1c(COc2cccc(OC)c2)nnc1SCC(=O)N1CCOCC1 | -11.5% (inactive)
